25 compounds from ChEMBL document CHEMBL4296182, “CO-ADD screening of NIH NCI Diversity Set V” can be followed below.

As usually defined, the Inhibition is the change of the read-out against control, counted positive when it falls.

For one test, the system named is Staphylococcus aureus. Briefly: Antibacterial activity against Staphylococcus aureus MRSA ATCC 43300 (CO-ADD:GP_020); MIC in CAMBH media using NBS plates, by Resazurin F(560/590). Format: functional. The conditions noted are these: Concentration 20 uM, ASSAY_TEST Inhibition of Bacterial Growth, detection method Resazurin, Fluorescence (ex560/em590), MEDIA CAMHB, plate type 384well, CORNING #3640, time 18 hr. On the technique in general: Alamar Blue is a resazurin reagent that responds to reducing activity.

Another test relates to Acinetobacter baumannii. Nature of the test: Antibacterial activity against Acinetobacter baumannii ATCC 19606 (CO-ADD:GN_034); MIC in CAMBH media using NBS plates, by Resazurin F(560/590). The format is functional. The conditions noted are these: Concentration 20 uM, ASSAY_TEST Inhibition of Bacterial Growth, detection method Resazurin, Fluorescence (ex560/em590), MEDIA CAMHB, plate type 384well, CORNING #3640, time 18 hr.

The test system of a further test is Escherichia coli. Briefly: Antibacterial activity against Escherichia coli ATCC 25922 (CO-ADD:GN_001); MIC in CAMBH media using NBS plates, by Resazurin F(560/590). Format: functional. The note with it: Concentration 20 uM, ASSAY_TEST Inhibition of Bacterial Growth, detection method Resazurin, Fluorescence (ex560/em590), MEDIA CAMHB, plate type 384well, CORNING #3640, time 18 hr.

Another test concerns Klebsiella pneumoniae. The note with it: Concentration 20 uM; ASSAY_TEST Inhibition of Bacterial Growth; detection method Absorption (OD600); MEDIA CAMHB; plate type 384well; NBS; CORNING #3640; time 18 hr.
For a further test, the system named is Candida albicans. The conditions noted are these: 20 µM.
Another test deals with Cryptococcus neoformans. The conditions noted are these: Concentration 20 uM; ASSAY_TEST Inhibition of Fungal Growth; detection method Resazurin; Absorption (OD600-OD570); plate type 384well; NBS; CORNING #3640.

For part of these data: Potency and affinity values are given separately.

Consider `CN(C)c1ccc(/C=C/c2ccc3ccccc3n2)cc1`, for which the Inhibition in the test with Staphylococcus aureus was -2.51%; in the test with Acinetobacter baumannii it was 5.82%; with Escherichia coli, 5.25%; in the test on Klebsiella pneumoniae, 10.87%; with Candida albicans, 5.63%; with Cryptococcus neoformans, -14.32%.
With `Cc1ccccc1NC(=O)C(=O)Nc1ccccc1C`, the Inhibition in the test with Staphylococcus aureus is 22.64%; in the test with Acinetobacter baumannii, -12.42%; in the test with Escherichia coli, 18.63%; with Klebsiella pneumoniae, -3.39%; in the test with Candida albicans, 6.51%; in the test on Cryptococcus neoformans it was 7.92%.
In the case of `CCS(=O)(=O)C1C(=O)N(C)C(S(=O)(=O)CC)C(=O)N1C` (stereo not given), the Inhibition in the test with Staphylococcus aureus was 23.63%; in the test with Acinetobacter baumannii, 9.14%; in the test on Escherichia coli, 3.65%; in the test on Klebsiella pneumoniae, 7.03%; with Candida albicans it was 1.37%; in the test with Cryptococcus neoformans it was -11.73%.
With `Nc1nc(N)c(/N=N/c2ccc(C(=O)O)cc2)c(N)n1`, the Inhibition is 20.24% in the test with Staphylococcus aureus; -14.9% in the test on Acinetobacter baumannii; 9.92% in the test on Escherichia coli; 6.15% in the test on Klebsiella pneumoniae; 7.35% with Candida albicans; -10.91% with Cryptococcus neoformans.
With `O=C(O)CCC(=O)c1ccc2ccc3cccc4ccc1c2c34`, the Inhibition in the test on Staphylococcus aureus is -4.99%; in the test on Acinetobacter baumannii it was 9.69%; with Escherichia coli it was -8.48%; in the test on Klebsiella pneumoniae, 28.79%; in the test on Candida albicans, 21.7%; with Cryptococcus neoformans, -11.75%.
`O=C(Nc1ccc(Nc2ccccc2)cc1)Nc1ccccc1Cl`: the Inhibition with Staphylococcus aureus is -2.92%; with Acinetobacter baumannii it was 1.03%; in the test on Escherichia coli it was 8.7%; in the test on Klebsiella pneumoniae, 12.39%; in the test with Candida albicans, 2.75%; with Cryptococcus neoformans, -5.44%.
Consider `Cc1oc2c(c(C)nn2-c2ccccc2)c(=O)c1Cl`, for which the Inhibition with Staphylococcus aureus is -0.13%; in the test with Acinetobacter baumannii it was -6.85%; in the test on Escherichia coli it was 7.16%; in the test with Klebsiella pneumoniae it was 9.65%; in the test on Candida albicans, 14.3%; in the test with Cryptococcus neoformans, 35.87%.
For the compound `O=C1/C(=N\c2cccc(Cl)c2)CC(c2ccc(Cl)cc2)N1c1cccc(Cl)c1` (stereo not given), the Inhibition was 20.38% in the test with Staphylococcus aureus; -11.7% in the test with Acinetobacter baumannii; 10.42% in the test on Escherichia coli; 18.13% in the test on Klebsiella pneumoniae; -2.19% in the test on Candida albicans; -8.61% in the test with Cryptococcus neoformans.
As for `CC(C)(C)C1=NN=C2c3ccccc3C(=O)C21` (stereo not given), the Inhibition in the test with Staphylococcus aureus was -4.27%; in the test on Acinetobacter baumannii, 3.03%; in the test with Escherichia coli, -6.26%; with Klebsiella pneumoniae, 1.25%; in the test with Candida albicans it was 5.03%; in the test on Cryptococcus neoformans, -9.6%.
Turning to `COc1cc(/C=C2\CCOC2=O)cc(OC)c1OC`, the Inhibition with Staphylococcus aureus was 4.75%; in the test with Acinetobacter baumannii, 13.86%; with Escherichia coli it was 8.29%; with Klebsiella pneumoniae it was 12.15%; in the test with Candida albicans it was 2.88%; in the test with Cryptococcus neoformans, -2.47%.
As for `CCC1(C(=O)OC)CCc2c(cc(OC)c3ccccc23)C1=O` (stereo not given), the Inhibition was 5.5% with Staphylococcus aureus; -17.62% in the test with Acinetobacter baumannii; 8.82% with Escherichia coli; 8.69% in the test with Klebsiella pneumoniae; 3.67% in the test on Candida albicans; -10.67% in the test with Cryptococcus neoformans.
On to `CCCCCn1cnc2c(S)nc(N)nc21`, for which the Inhibition in the test on Staphylococcus aureus was 4.88%; in the test on Acinetobacter baumannii, -14.99%; in the test with Escherichia coli, 12.21%; with Klebsiella pneumoniae, 5.23%; with Candida albicans it was 1.29%; in the test with Cryptococcus neoformans, -16.43%.
For the compound `CCC(C)NC(=O)CC(C)C` (stereo not given), the Inhibition with Staphylococcus aureus was 6.08%; in the test on Acinetobacter baumannii, -12.68%; in the test on Escherichia coli, 19.94%; with Klebsiella pneumoniae, 15.35%; in the test with Candida albicans, -0.68%; in the test on Cryptococcus neoformans it was -12.52%.
As to `CC1=NC2=CC=CC3=NC(C(Cl)(Cl)Cl)=NC(=N1)N23`, the Inhibition in the test with Staphylococcus aureus was -3.19%; with Acinetobacter baumannii, 10.22%; in the test on Escherichia coli, 9.49%; in the test on Klebsiella pneumoniae, 11.94%; in the test with Candida albicans, 1.15%; in the test on Cryptococcus neoformans it was -10.05%.
In the case of `Cc1cc(=O)n2c3c(c4c(cc13)c(CN(C)C)cc(=O)n4C)OC2.Cl`, the Inhibition in the test on Staphylococcus aureus is -3.31%; with Acinetobacter baumannii, 19.85%; in the test on Escherichia coli it was 6.04%; with Klebsiella pneumoniae, 7.61%; with Candida albicans, -0.27%; in the test on Cryptococcus neoformans, -11%.
Take `COc1ccc(/C=C2/CCOC2=O)cc1`: the Inhibition with Staphylococcus aureus is -2.28%; in the test with Acinetobacter baumannii it was -9.37%; with Escherichia coli it was 12.04%; in the test with Klebsiella pneumoniae it was 6.07%; with Candida albicans it was 3.59%; in the test on Cryptococcus neoformans, -15.8%.
As for `CC1(C)c2ccccc2-c2nc3ccccc3cc2C1O` (stereo not given), the Inhibition in the test on Staphylococcus aureus is 15.31%; in the test on Acinetobacter baumannii, 7.67%; in the test on Escherichia coli, -1.43%; in the test with Klebsiella pneumoniae it was 14.38%; in the test on Candida albicans it was 9.47%; with Cryptococcus neoformans, -10.94%.
Turning to `CC(C)C(=O)c1ccc(O)c(O)c1`, the Inhibition is -0.55% in the test with Staphylococcus aureus; -3.52% in the test on Acinetobacter baumannii; -12.2% in the test on Escherichia coli; 9.02% in the test with Klebsiella pneumoniae; 3.31% in the test on Candida albicans; 21.92% in the test with Cryptococcus neoformans.
On to `O=c1cc2oc3cc(O)c(O)cc3c(-c3ccccc3O)c-2cc1O`, for which the Inhibition in the test with Staphylococcus aureus is -11.77%; with Acinetobacter baumannii, -19.46%; in the test on Escherichia coli, 15.45%; in the test on Klebsiella pneumoniae, 16.39%; in the test with Candida albicans, 44.4%; in the test on Cryptococcus neoformans, -6.63%.
As for `Nc1cc([N+](=O)[O-])ccc1Nc1ccc(O)cc1`, the Inhibition was -9.75% in the test on Staphylococcus aureus; -11.21% in the test on Acinetobacter baumannii; 0.26% with Escherichia coli; 0.39% with Klebsiella pneumoniae; 3.23% in the test on Candida albicans; -0.22% in the test with Cryptococcus neoformans.
`CCOC(=O)C1=C(N)N=C(N)C1=Nc1ccc(OC)cc1`: the Inhibition was 10.45% in the test with Staphylococcus aureus; -11.35% in the test on Acinetobacter baumannii; 6.73% with Escherichia coli; 4.94% with Klebsiella pneumoniae; -1.95% with Candida albicans; -7.84% in the test on Cryptococcus neoformans.
For `Cc1nc(NC(=N)N(C)C)nc(O)c1C`, the Inhibition in the test with Staphylococcus aureus was 4.99%; in the test with Acinetobacter baumannii, -6.08%; in the test with Escherichia coli, 5.79%; in the test with Klebsiella pneumoniae, 6.63%; in the test with Candida albicans it was 0.54%; in the test on Cryptococcus neoformans, -10.51%.
For `Clc1nc(NCCc2ccccc2)c2c[nH]nc2n1`, the Inhibition with Staphylococcus aureus was 2.77%; with Acinetobacter baumannii, 12.4%; in the test on Escherichia coli, 0.9%; in the test with Klebsiella pneumoniae, 13.65%; in the test with Candida albicans it was 5.89%; in the test on Cryptococcus neoformans it was -10.39%.
As for `O=C1c2ccccc2NC(c2cc(Cl)cc(Cl)c2O)N1CCc1ccccn1` (stereo not given), the Inhibition in the test with Staphylococcus aureus was 27.48%; with Acinetobacter baumannii, -1.5%; in the test with Escherichia coli, 9.13%; in the test on Klebsiella pneumoniae it was 12.19%; in the test with Candida albicans, 2.81%; with Cryptococcus neoformans, -0.4%.
Consider `N=C(N)NS(=O)(=O)c1ccc(/N=C2/C(=O)Nc3ccccc32)cc1`, for which the Inhibition with Staphylococcus aureus is 10.79%; in the test on Acinetobacter baumannii, 2.06%; in the test on Escherichia coli, 11.61%; in the test on Klebsiella pneumoniae, 5.69%; with Candida albicans, -0.17%; with Cryptococcus neoformans, -10.75%.
